Source: PubChem BioAssay
Records with an inconclusive call do not appear. The source made the active and inactive calls. Unless noted, no cut-off is given here; in the data, nearly all actives have AC50 up to about 30 µM.

Assay: growth inhibition of DIPG cells – cell-based, MIPE4.0 library, CellTiter-Glo luminescence, qHTS (AID 1347066)
Details: SU-DIPG-VI viability, CellTiter-Glo ATP luminescence
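Note: cells exposed to compound for 48 hours before readout.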

Compound	outcome
O=c1[nH]cc(F)c(=O)[nH]1	inactive
CCc1nc(N)nc(N)c1-c1ccc(Cl)cc1	inactive
CCc1cccc2c3c([nH]c12)C(CC)(CC(=O)O)OCC3 (configuration not stated)	inactive
Cc1ccccc1C(OCCN(C)C)c1ccccc1 (configuration not stated)	inactive
Cc1ccc(C)c(OCCCC(C)(C)C(=O)O)c1	inactive
CCCCCCNC(=O)n1cc(F)c(=O)[nH]c1=O	inactive
Cc1ncc([N+](=O)[O-])n1CC(C)O (configuration not stated)	inactive
COc1cc2nc(N(C)CCCNC(=O)C3CCCO3)nc(N)c2cc1OC (configuration not stated)	inactive
CN(C)CCc1c[nH]c2ccc(C[C@H]3COC(=O)N3)cc12	inactive
O=S(=O)(O)CCS	inactive
C/C=C/C(=O)N(CC)c1ccccc1C	inactive
c1ccc2[nH]c(-c3cscn3)nc2c1	inactive
CCCNCC(O)COc1ccccc1C(=O)CCc1ccccc1 (configuration not stated)	inactive
NC(=O)N1c2ccccc2CC(=O)c2ccccc21	inactive
Cc1cn([C@H]2C[C@H](N=[N+]=[N-])[C@@H](CO)O2)c(=O)[nH]c1=O	inactive
CN(CCOc1ccc(CC2SC(=O)NC2=O)cc1)c1ccccn1 (configuration not stated)	inactive
COc1ccccc1OCC(O)COC(N)=O (configuration not stated)	inactive
COC(=O)Nc1nc2ccc(C(=O)c3ccccc3)cc2[nH]1	inactive
CCn1cc(C(=O)O)c(=O)c2cc(F)c(N3CCN(C)CC3)cc21	inactive
Clc1ccc2c(c1)C(N1CCNCC1)=Nc1ccccc1O2	inactive
NS(=O)(=O)c1cc2c(cc1Cl)NC=NS2(=O)=O	inactive

Assay: JHH-DIPG-1 glioma cell viability, MIPE5.0 library, CellTiter-Glo luminescence, qHTS (AID 1347067; cut-off not given, nearly all actives have AC50 up to about 26 µM)
Details: JHH-DIPG-1 glioma viability, CellTiter-Glo ATP luminescence

Compound	outcome	AC50
O=c1[nH]cc(F)c(=O)[nH]1	inactive	–
CCc1nc(N)nc(N)c1-c1ccc(Cl)cc1	inactive	–
Nc1ncn([C@@H]2O[C@H](CO)[C@@H](O)[C@H]2O)c(=O)n1	–	7.42 µM (active)
Cc1ccc(C)c(OCCCC(C)(C)C(=O)O)c1	inactive	–
NC(=O)c1cnccn1	inactive	–
CCCCCCNC(=O)n1cc(F)c(=O)[nH]c1=O	inactive	–
Cc1ncc([N+](=O)[O-])n1CC(C)O (configuration not stated)	inactive	–
OCCN1CCN(CCCN2c3ccccc3Sc3ccc(C(F)(F)F)cc32)CC1	–	3.72 µM (active)
Cc1ccc(-c2cc(C(F)(F)F)nn2-c2ccc(S(N)(=O)=O)cc2)cc1	–	10.5 µM (active)
CN[C@H]1CC[C@@H](c2ccc(Cl)c(Cl)c2)c2ccccc21	–	16.6 µM (active)
O=S(=O)(O)CCS	inactive	–
C/C=C/C(=O)N(CC)c1ccccc1C	inactive	–
c1ccc2[nH]c(-c3cscn3)nc2c1	inactive	–
CN(CCOc1ccc(CC2SC(=O)NC2=O)cc1)c1ccccn1 (configuration not stated)	inactive	–
COC(=O)Nc1nc2ccc(C(=O)c3ccccc3)cc2[nH]1	–	0.468 µM (active)
NS(=O)(=O)c1cc2c(cc1Cl)NC=NS2(=O)=O	inactive	–
